The values below come from PubChem BioAssay (EPA / NIEHS).

Results filed as inconclusive are left out. Activity calls are given as the source filed them. The calls were made as follows: active = hit-call score of the fitted dose curve at least 0.9, where 1 is the maximum; inconclusive = response in the unintended direction; inactive = score below 0.9.

human Adrenergic, Alpha 2A Receptor (Adra2A), ADRA2A (gene 150), sequence (P08913 whole entry, looked up): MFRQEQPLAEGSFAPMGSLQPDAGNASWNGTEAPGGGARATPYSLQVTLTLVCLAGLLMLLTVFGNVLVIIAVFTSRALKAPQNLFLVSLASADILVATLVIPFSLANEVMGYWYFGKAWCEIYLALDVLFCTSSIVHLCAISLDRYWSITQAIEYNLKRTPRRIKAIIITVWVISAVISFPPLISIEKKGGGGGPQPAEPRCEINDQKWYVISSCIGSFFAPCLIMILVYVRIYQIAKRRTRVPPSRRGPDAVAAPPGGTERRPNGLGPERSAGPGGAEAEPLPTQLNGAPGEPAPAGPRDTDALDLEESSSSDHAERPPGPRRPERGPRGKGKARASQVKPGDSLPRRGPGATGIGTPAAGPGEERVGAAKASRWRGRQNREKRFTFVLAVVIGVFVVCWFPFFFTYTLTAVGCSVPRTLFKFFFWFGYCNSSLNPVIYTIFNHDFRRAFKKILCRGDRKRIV
human Adrenergic, Alpha 2c Receptor (Adra2C), ADRA2C (gene 152), sequence (P18825 whole entry, looked up): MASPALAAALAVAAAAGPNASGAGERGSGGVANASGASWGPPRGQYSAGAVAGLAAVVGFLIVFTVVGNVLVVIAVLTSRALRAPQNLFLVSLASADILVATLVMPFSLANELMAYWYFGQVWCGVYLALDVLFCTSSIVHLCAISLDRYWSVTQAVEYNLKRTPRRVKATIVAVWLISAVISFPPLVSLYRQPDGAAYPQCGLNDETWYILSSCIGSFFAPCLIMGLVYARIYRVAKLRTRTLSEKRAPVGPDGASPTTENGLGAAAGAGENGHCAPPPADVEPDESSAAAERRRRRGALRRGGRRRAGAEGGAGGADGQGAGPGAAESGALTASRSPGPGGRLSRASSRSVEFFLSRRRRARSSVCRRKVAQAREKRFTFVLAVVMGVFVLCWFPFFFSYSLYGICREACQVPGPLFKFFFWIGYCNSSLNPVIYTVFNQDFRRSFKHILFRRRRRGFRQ
human Adrenergic, Beta 1 Receptor (Adrb1), ADRB1 (gene 153), sequence (P08588 whole entry, looked up): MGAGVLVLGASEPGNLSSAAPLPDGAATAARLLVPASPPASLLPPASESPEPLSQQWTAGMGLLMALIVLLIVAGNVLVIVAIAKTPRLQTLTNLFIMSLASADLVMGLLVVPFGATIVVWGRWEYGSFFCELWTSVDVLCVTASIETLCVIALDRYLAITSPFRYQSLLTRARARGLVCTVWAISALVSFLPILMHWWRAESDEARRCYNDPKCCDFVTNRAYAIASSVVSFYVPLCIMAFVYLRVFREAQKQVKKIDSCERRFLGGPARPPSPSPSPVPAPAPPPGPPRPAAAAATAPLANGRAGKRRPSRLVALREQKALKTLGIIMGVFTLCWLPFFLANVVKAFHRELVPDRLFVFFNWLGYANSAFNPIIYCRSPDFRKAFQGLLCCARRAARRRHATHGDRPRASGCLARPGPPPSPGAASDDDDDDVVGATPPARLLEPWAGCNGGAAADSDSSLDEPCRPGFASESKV

One assay deals with human Adrenergic, Alpha 2A Receptor (Adra2A), ADRA2A (gene 150) (UniProt P08913). The assay can be described thus: NVS_GPCR_hAdra2A: NovaScreen (NVS) G Protein-Coupled Receptor Assay for human Adrenergic, Alpha 2A Receptor (Adra2A) (AID 2283257). Put shortly:
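Displacement of a specific radioligand from HT29 membrane protein was counted by filter scintillation after 1 h. Compounds were screened in duplicate at 25 uM, and actives were retested in concentration series. Fitting was positive-direction against DMSO.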
For the molecule `CCCCCCC(=O)O`, the result was inactive.
The same measure, in the same setting: the entry for `CCN(CC)CCNc1ccc(CNC=O)c2sc3ccc(OC)cc3c(=O)c12` is “inactive”; for `CCCCCCCCCCCCc1ccccc1S(=O)(=O)O` it is “inactive”.
Turning to `NC(=O)N(O)[C@@H]1C=C[C@H](Oc2cccc(Oc3ccc(F)cc3)c2)C1`, the AC50 is 6.62 µM (active).
With `CCCOc1sc(C(=O)N2CCC(c3cc(CN)ccc3F)CC2)c(C)c1Br`, the AC50 was 4.12 µM (active).

In a further assay the target is human Adrenergic, Beta 1 Receptor (Adrb1), ADRB1 (gene 153) (UniProt P08588). The assay can be described thus: NVS_GPCR_hAdrb1: NovaScreen (NVS) G Protein-Coupled Receptor Assay for human Adrenergic, Beta 1 Receptor (Adrb1) (AID 2283258). On the procedure:
NVS_GPCR_hAdrb1 is a biochemical, single-readout assay that uses extracted gene-proteins from Human neuroepithelioma cells in a cell-free assay. Measurements were taken 2 hours after chemical dosing in a 96-well plate.NVS_GPCR_hAdrb1 is one of one assay component(s) measured or calculated from the NVS_GPCR_hAdrb1 assay. It is designed to make measurements of radioligand binding, a form of binding reporter, as detected with scintillation counting signals by Filter-based radiodetection technology.Data from the assay component NVS_GPCR_hAdrb1 was analyzed into 1 assay endpoint. This assay endpoint, NVS_GPCR_hAdrb1, was analyzed in the positive analysis fitting direction relative to DMSO as the negative control and baseline of activity. Using a type of binding reporter, loss-of-signal activity can be used to understand changes in the binding as they relate to the gene ADRB1. Furthermore, this assay endpoint can be referred to as a primary readout, because the performed assay has only produced 1 assay endpoint. To generalize the intended target to other relatable targets, this assay endpoint is annotated to the gpcr intended target family, where the subfamily is rhodopsin-like receptor.
Binding assays used specific radioligands (tritiated, iodinated) with non-radioactive competitive displacement ligands in agonist or antagonist protocols (as indicated) and various reference compounds and inhibitors to titrate specific binding to receptors and transporters. Most enzyme assays (CYPs, kinases, phosphatases, proteases, HDACs) used recombinant protein and specific substrates (fluorescence mostly, some colorimetric and radioactive) and inhibitors, followed by a biochemical separation of substrate and product. All assays for the biochemical HTS were initially run in duplicate at a single concentration (10 uM for CYP450 assays and 25 uM for all others). […] Each assay was run with positive and negative controls, and concurrent controls on every plate. The follow-up (secondary) screen tested active chemical-pairs in concentration series, as well as a few additional assays not tested in the primary screen, some selected negative inactives, and several cases re-run in the concentration series for confirmatory purposes.
As to `CN1CCN(c2ccccc2/C=C2\SCCN(c3ccc(Cl)c(Cl)c3)C2=O)CC1`, the concentration at half-maximal activity (AC50) was 3.51 µM (active).
Regarding `CCCCCCCCCCCCCCCS(=O)(=O)Oc1ccccc1`, the call was inactive.
Same read-out and setting: with `NC(=O)N1C(=O)C(C(=O)c2cc(Cl)cs2)c2cc(F)c(Cl)cc21` (stereo not drawn) the entry was “inactive”.
Consider `CCCCCCCCCCCCc1ccccc1S(=O)(=O)O`, for which the half-maximal activity concentration (AC50) is 6.83 µM (active).
Regarding `NC(=O)N(O)[C@@H]1C=C[C@H](Oc2cccc(Oc3ccc(F)cc3)c2)C1`, the molecule was classed as inactive.
For `CCCOc1sc(C(=O)N2CCC(c3cc(CN)ccc3F)CC2)c(C)c1Br`, the concentration at half-maximal activity (AC50) was 15.2 µM (active).

A further assay deals with human Adrenergic, Alpha 2c Receptor (Adra2C), ADRA2C (gene 152) (UniProt P18825). Put plainly: NVS_GPCR_hAdra2C: NovaScreen (NVS) G Protein-Coupled Receptor Assay for human Adrenergic, Alpha 2c Receptor (Adra2C) (AID 2283259). A digest of the protocol:
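Screened first in duplicate at 25 uM, with actives then run as concentration series. Membranes from Sf9 cells were exposed for 1 h, and displacement of radioligand was counted after filtration, using DMSO as baseline.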
For the molecule `Cc1oc(-c2ccccc2)nc1CCOc1ccc(C[C@H](Nc2ccccc2C(=O)c2ccccc2)C(=O)O)cc1`, the concentration at half-maximal activity (AC50) was 13.6 µM (active).
For the molecule `NC(=O)N1C(=O)C(C(=O)c2cc(Cl)cs2)c2cc(F)c(Cl)cc21` (stereo not drawn), the AC50 is 25 µM (active).
In the case of `CC[C@H](c1ccc(O)cc1)[C@@H](CC)c1ccc(O)cc1`, the result was inactive.
In the case of `CCN(CC)CCNc1ccc(CNC=O)c2sc3ccc(OC)cc3c(=O)c12`, the AC50 is 14.6 µM (active).
Same read-out and setting: with `CCCCCCCCCCCCc1ccccc1S(=O)(=O)O` the figure was 7.16 µM (active); with `CCC(=C(c1ccc(O)cc1)c1ccc(OCCN(C)C)cc1)c1ccccc1`, 4.42 µM (active); with `CCCOc1sc(C(=O)N2CCC(c3cc(CN)ccc3F)CC2)c(C)c1Br`, 8.34 µM (active).

The target of a further assay is Beta-2 adrenergic receptor (Homo sapiens) (UniProt P07550). The assay can be described thus: NVS_GPCR_hAdrb2: NovaScreen (NVS) G Protein-Coupled Receptor Assay for human Adrenergic, Beta 2 Receptor (Adrb2) (AID 2283261). Put shortly: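 Compounds screened in duplicate at 25 uM, then actives in concentration series. Human beta-2 receptor from CHO material, cell-free; radioligand displacement after 1 h measured by filtration and scintillation against DMSO baseline.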
Beta-2 adrenergic receptor (Homo sapiens), sequence (P07550 whole entry, looked up): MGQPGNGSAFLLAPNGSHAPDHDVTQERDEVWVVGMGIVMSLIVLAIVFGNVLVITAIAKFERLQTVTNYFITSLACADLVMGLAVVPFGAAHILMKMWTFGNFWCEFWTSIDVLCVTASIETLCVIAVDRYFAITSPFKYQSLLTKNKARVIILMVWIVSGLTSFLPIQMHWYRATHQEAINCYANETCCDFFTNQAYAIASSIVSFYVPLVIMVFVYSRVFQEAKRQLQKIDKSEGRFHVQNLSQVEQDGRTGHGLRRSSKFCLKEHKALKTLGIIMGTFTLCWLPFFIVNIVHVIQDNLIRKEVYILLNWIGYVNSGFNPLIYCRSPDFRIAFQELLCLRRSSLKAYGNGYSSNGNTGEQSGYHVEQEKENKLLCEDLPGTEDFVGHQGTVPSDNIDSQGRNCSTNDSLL
For `CN1CCN(c2ccccc2/C=C2\SCCN(c3ccc(Cl)c(Cl)c3)C2=O)CC1`, the AC50 is 0.199 µM (active).
On the same count and under the same terms, the figure for `CCN(CC)CCNc1ccc(CNC=O)c2sc3ccc(OC)cc3c(=O)c12` is 28.3 µM (active); for `CCCCCCCCCCCCc1ccccc1S(=O)(=O)O` it is 21.7 µM (active).
For the molecule `NC(=O)N(O)[C@@H]1C=C[C@H](Oc2cccc(Oc3ccc(F)cc3)c2)C1`, the molecule was classed as inactive.
As for `CCCOc1sc(C(=O)N2CCC(c3cc(CN)ccc3F)CC2)c(C)c1Br`, the concentration at half-maximal activity (AC50) is 7.53 µM (active).

For a further assay, the target named is human Adrenergic, Beta 3 Receptor (Adrb3), ADRB3 (gene 155) (UniProt P13945). The assay can be described thus: NVS_GPCR_hAdrb3: NovaScreen (NVS) G Protein-Coupled Receptor Assay for human Adrenergic, Beta 3 Receptor (Adrb3) (AID 2283262). Put shortly: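 A cell-free filter binding assay read by scintillation counting, with displacement of a specific radioligand measured after 1 hour. The receptor source was SK-N-MC extracts (cells pretreated with isoproterenol and 8-bromo-cAMP). Compounds were first tested at 25 uM in duplicate and then in concentration series.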
human Adrenergic, Beta 3 Receptor (Adrb3), ADRB3 (gene 155), sequence (P13945 whole entry, looked up): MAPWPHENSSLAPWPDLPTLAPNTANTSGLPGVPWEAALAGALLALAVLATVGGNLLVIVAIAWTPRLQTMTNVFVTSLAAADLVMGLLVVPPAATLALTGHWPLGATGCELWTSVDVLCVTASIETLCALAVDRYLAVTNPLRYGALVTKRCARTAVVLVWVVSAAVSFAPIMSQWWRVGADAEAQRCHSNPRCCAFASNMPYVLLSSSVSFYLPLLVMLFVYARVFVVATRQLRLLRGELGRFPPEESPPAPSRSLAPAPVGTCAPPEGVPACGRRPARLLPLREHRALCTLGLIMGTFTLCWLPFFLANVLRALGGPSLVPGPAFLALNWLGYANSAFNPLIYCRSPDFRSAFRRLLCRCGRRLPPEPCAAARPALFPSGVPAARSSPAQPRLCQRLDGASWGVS
As for `CC[C@H](c1ccc(O)cc1)[C@@H](CC)c1ccc(O)cc1`, the molecule was classed as inactive.
On the same count and under the same terms, the entry for `NC(=O)N(O)[C@@H]1C=C[C@H](Oc2cccc(Oc3ccc(F)cc3)c2)C1` is “inactive”.
As to `CC(=O)NC1(c2cccc(F)c2)CCN(CC[C@@]2(c3ccc(Cl)c(Cl)c3)CN(c3ccccc3)C(=O)CO2)CC1`, the AC50 was 34.2 µM (active).
Turning to `CC(=O)CC(C)(C)O`, the molecule was classed as inactive.
With `CCCOc1sc(C(=O)N2CCC(c3cc(CN)ccc3F)CC2)c(C)c1Br`, the concentration at half-maximal activity (AC50) was 33.5 µM (active).
